Assay results taken from PubChem BioAssay AID1159580 (chemical genetic matrix, 2015).
Where “and” joins values, the source holds several entries; their conditions need not be identical. Equal values may be shown once. Hit rate of the full screen: of about 5,500 compounds, about 2,000 (36%) were called active. Another 18% or so got no clear call; they are omitted. No stated cut-off is given here; in the data, active means normalized growth mostly below about 0.91 (no sharp cut-off); inconclusive means no clear call, values can overlap the other calls; inactive means mostly above about 0.92. This is one part of the list.

Test: chemical genetic growth profiling, strain panel (AID 1159580);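 further: tested at 20 µM; growth read once vehicle control cultures reached saturation at 30 °C; 1 = growth at the plate median or of vehicle wells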
Conditions: growth OD
[1] = S. cerevisiae deletion strains, locus YBR229C, strain ROT2, stronger effect = lower value
[2] = S. cerevisiae deletion strains, locus YDL101C, strain DUN1, stronger effect = lower value
[3] = S. cerevisiae deletion strains, locus YEL061C, strain CIN8, stronger effect = lower value
[4] = S. cerevisiae deletion strains, locus YHR030C, strain SLT2, stronger effect = lower value
[5] = S. cerevisiae deletion strains, locus YJR043C, strain POL32, stronger effect = lower value
[6] = S. cerevisiae deletion strains, locus YKL190W, strain CNB1, stronger effect = lower value
[7] = S. cerevisiae deletion strains, locus YLR039C, strain RIC1, stronger effect = lower value
[8] = S. cerevisiae deletion strains, locus YLR262C, strain YPT6, stronger effect = lower value
[9] = S. cerevisiae deletion strains, locus YMR263W, strain SAP30, stronger effect = lower value
[10] = S. cerevisiae deletion strains, locus YNL322C, strain KRE1, stronger effect = lower value
[11] = S. cerevisiae strains, strain wild type, stronger effect = lower value

## Cc1ccc(C)n1-c1ccc(C(=O)NNC(=O)c2ccc3nccnc3c2)cc1
S. cerevisiae deletion strains, locus YAL013W, strain DEP1, stronger effect = lower value
  normalized growth: 0.989 (inactive)
[1]
  normalized growth: 1 (inactive)
S. cerevisiae deletion strains, locus YCL061C, strain MRC1, stronger effect = lower value
  normalized growth: 1.06 (inactive)
[2]
  normalized growth: 0.989 (inactive)
S. cerevisiae deletion strains, locus YDR150W, strain NUM1, stronger effect = lower value
  normalized growth: 1.04 (inactive)
[3]
  normalized growth: 1.01 (inactive)
S. cerevisiae deletion strains, locus YGR078C, strain PAC10, stronger effect = lower value
  normalized growth: 1.01 (inactive)
[4]
  normalized growth: 1.14 (inactive)
S. cerevisiae deletion strains, locus YHR087W, strain rtc3, stronger effect = lower value
  normalized growth: 0.986 (inactive)
S. cerevisiae deletion strains, locus YJL187C, strain SWE1, stronger effect = lower value
  normalized growth: 0.979 (inactive)
[5]
  normalized growth: 1.02 (inactive)
S. cerevisiae deletion strains, locus YJR075W, strain HOC1, stronger effect = lower value
  normalized growth: 1.06 (inactive)
[6]
  normalized growth: 0.991 (inactive)
[7]
  normalized growth: 1.01 (inactive)
S. cerevisiae deletion strains, locus YLR058C, strain SHM2 (second series), stronger effect = lower value
  normalized growth: 0.999 (inactive)
S. cerevisiae deletion strains, locus YLR085C, strain ARP6, stronger effect = lower value
  normalized growth: 0.921 (inactive)
[8]
  normalized growth: 1.11 (inactive)
S. cerevisiae deletion strains, locus YML094W, strain GIM5, stronger effect = lower value
  normalized growth: 0.98 (inactive)
S. cerevisiae deletion strains, locus YMR219W, strain ESC1, stronger effect = lower value
  normalized growth: 0.989 (inactive)
[9]
  normalized growth: 0.986 (inactive)
S. cerevisiae deletion strains, locus YNL128W, strain TEP1, stronger effect = lower value
  normalized growth: 0.991 (inactive)
S. cerevisiae deletion strains, locus YNL153C, strain GIM3, stronger effect = lower value
  normalized growth: 1.02 (inactive)
S. cerevisiae deletion strains, locus YNL298W, strain CLA4 (second series), stronger effect = lower value
  normalized growth: 0.992 (inactive)
[10]
  normalized growth: 0.999 (inactive)
S. cerevisiae deletion strains, locus YNR030W, strain Alg12, stronger effect = lower value
  normalized growth: 1 (inactive)
S. cerevisiae deletion strains, locus YPL055C, strain LGE1, stronger effect = lower value
  normalized growth: 0.995 (inactive)
S. cerevisiae deletion strains, locus YPL241C, strain CIN2, stronger effect = lower value
  normalized growth: 0.976 (inactive)
S. cerevisiae deletion strains, locus YPR135W, strain CTF4, stronger effect = lower value
  normalized growth: 1.13 (inactive)
[11]
  normalized growth: 0.993 (inactive)

## CCCCC[C@H]1C(=O)O[C@H](C)[C@H](NC(=O)c2cccc(NC=O)c2O)C(=O)O[C@@H](C)[C@@H]1OC(=O)CC(C)C
S. cerevisiae deletion strains, locus YBR021W, strain FUR4, stronger effect = lower value
  normalized growth: 0.965 (inactive)
[1]
  normalized growth: 0.949 (inactive)
S. cerevisiae deletion strains, locus YCL029C, strain bik1, stronger effect = lower value
  normalized growth: 0.922 (inactive)
S. cerevisiae deletion strains, locus YDL035C, strain GPR1, stronger effect = lower value
  normalized growth: 0.839 (active)
S. cerevisiae deletion strains, locus YDL074C, strain BRE1, stronger effect = lower value
  normalized growth: 0.797 (inactive)
[2]
  normalized growth: 0.936 (inactive)
S. cerevisiae deletion strains, locus YDL134C, strain PPH21, stronger effect = lower value
  normalized growth: 0.86 (active)
S. cerevisiae deletion strains, locus YDL185W, strain tfp1, stronger effect = lower value
  normalized growth: 0.919 (inactive)
S. cerevisiae deletion strains, locus YDL192W, strain arf1, stronger effect = lower value
  normalized growth: 0.91 (active)
S. cerevisiae deletion strains, locus YDR101C, strain arx1, stronger effect = lower value
  normalized growth: 0.93 (inactive)
S. cerevisiae deletion strains, locus YDR162C, strain NBP2, stronger effect = lower value
  normalized growth: 0.905 (inactive)
S. cerevisiae deletion strains, locus YDR318W, strain mcm21, stronger effect = lower value
  normalized growth: 0.908 (active)
S. cerevisiae deletion strains, locus YDR388W, stronger effect = lower value
  normalized growth: 0.913 (active)
S. cerevisiae deletion strains, locus YDR502C, strain sam2, stronger effect = lower value
  normalized growth: 0.939 (inactive)
[3]
  normalized growth: 0.936 (inactive)
S. cerevisiae deletion strains, locus YER110C, stronger effect = lower value
  normalized growth: 0.979 (inactive)
S. cerevisiae deletion strains, locus YER155C, strain BEM2, stronger effect = lower value
  normalized growth: 0.978 (inactive)
S. cerevisiae deletion strains, locus YER167W, strain BCK2, stronger effect = lower value
  normalized growth: 0.904 (active)
S. cerevisiae deletion strains, locus YGL078C, strain dbp3, stronger effect = lower value
  normalized growth: 0.895 (active)
S. cerevisiae deletion strains, locus YGL086W, strain mad1, stronger effect = lower value
  normalized growth: 0.923 (active)
S. cerevisiae deletion strains, locus YGL248W, strain PDE1, stronger effect = lower value
  normalized growth: 0.912 (inactive)
S. cerevisiae deletion strains, locus YGR135W, strain pre9, stronger effect = lower value
  normalized growth: 0.891 (active)
S. cerevisiae deletion strains, locus YGR252W, strain gcn5, stronger effect = lower value
  normalized growth: 0.684 (active)
[4]
  normalized growth: 0.947 (inactive) and 0.873 (inactive)
S. cerevisiae deletion strains, locus YHR079C, strain IRE1 (second series), stronger effect = lower value
  normalized growth: 0.943 (inactive)
S. cerevisiae deletion strains, locus YHR079C, strain IRE1, stronger effect = lower value
  normalized growth: 0.863 (inactive)
S. cerevisiae deletion strains, locus YHR094C, strain hxt1, stronger effect = lower value
  normalized growth: 0.933 (inactive)
S. cerevisiae deletion strains, locus YHR129C, strain ARP1, stronger effect = lower value
  normalized growth: 0.904 (active)
S. cerevisiae deletion strains, locus YHR200W, strain rpn10, stronger effect = lower value
  normalized growth: 0.904 (active)
S. cerevisiae deletion strains, locus YIL066C, strain RNR3, stronger effect = lower value
  normalized growth: 0.88 (inactive)
S. cerevisiae deletion strains, locus YIL073C, strain SPO22, stronger effect = lower value
  normalized growth: 0.844 (inactive)
S. cerevisiae deletion strains, locus YIL125W, strain kgd1, stronger effect = lower value
  normalized growth: 0.896 (active)
S. cerevisiae deletion strains, locus YIR030C, strain dcg1, stronger effect = lower value
  normalized growth: 0.946 (inactive)
S. cerevisiae deletion strains, locus YJL095W, strain BCK1, stronger effect = lower value
  normalized growth: 0.875 (inactive) and 0.859 (active)
S. cerevisiae deletion strains, locus YJL134W, strain LCB3, stronger effect = lower value
  normalized growth: 0.932 (inactive)
S. cerevisiae deletion strains, locus YJL168C, strain set2, stronger effect = lower value
  normalized growth: 0.933 (inactive)
S. cerevisiae deletion strains, locus YJL187C, strain SWE1 (second series), stronger effect = lower value
  normalized growth: 0.889 (inactive)
[5]
  normalized growth: 0.838 (active)
S. cerevisiae deletion strains, locus YJR066W, strain TOR1, stronger effect = lower value
  normalized growth: 0.861 (inactive)
S. cerevisiae deletion strains, locus YKL068W, stronger effect = lower value
  normalized growth: 1.02 (inactive)
S. cerevisiae deletion strains, locus YKL085W, strain MDH1 (second series), stronger effect = lower value
  normalized growth: 0.961 (inactive)
S. cerevisiae deletion strains, locus YKL085W, strain MDH1, stronger effect = lower value
  normalized growth: 0.961 (inactive)
[6]
  normalized growth: 0.933 (inactive)
S. cerevisiae deletion strains, locus YKR001C, strain vps1, stronger effect = lower value
  normalized growth: 0.922 (inactive)
[7]
  normalized growth: 0.933 (inactive)
S. cerevisiae deletion strains, locus YLR058C, strain SHM2, stronger effect = lower value
  normalized growth: 0.932 (inactive)
S. cerevisiae deletion strains, locus YLR102C, strain apc9, stronger effect = lower value
  normalized growth: 0.944 (inactive)
S. cerevisiae deletion strains, locus YLR113W, strain HOG1, stronger effect = lower value
  normalized growth: 0.777 (active)
[8]
  normalized growth: 0.84 (inactive)
S. cerevisiae deletion strains, locus YLR268W, strain sec22, stronger effect = lower value
  normalized growth: 0.923 (inactive)
S. cerevisiae deletion strains, locus YLR330W, strain CHS5, stronger effect = lower value
  normalized growth: 0.962 (inactive)
S. cerevisiae deletion strains, locus YLR342W, strain FKS1 (second series), stronger effect = lower value
  normalized growth: 0.887 (inactive)
S. cerevisiae deletion strains, locus YLR371W, strain rom2, stronger effect = lower value
  normalized growth: 0.921 (inactive)
S. cerevisiae deletion strains, locus YLR418C, strain cdc73, stronger effect = lower value
  normalized growth: 0.893 (inactive)
S. cerevisiae deletion strains, locus YML016C, strain PPZ1, stronger effect = lower value
  normalized growth: 0.946 (inactive)
S. cerevisiae deletion strains, locus YML032C, strain rad52, stronger effect = lower value
  normalized growth: 0.83 (active)
S. cerevisiae deletion strains, locus YML124C, strain tub3, stronger effect = lower value
  normalized growth: 0.943 (inactive)
S. cerevisiae deletion strains, locus YMR078C, strain ctf18, stronger effect = lower value
  normalized growth: 0.9 (active)
S. cerevisiae deletion strains, locus YMR223W, strain ubp8, stronger effect = lower value
  normalized growth: 0.88 (active)
[9]
  normalized growth: 0.921 (inactive)
S. cerevisiae deletion strains, locus YMR307W, strain GAS1, stronger effect = lower value
  normalized growth: 0.616 (inactive)
S. cerevisiae deletion strains, locus YNL067W, strain RPL9B, stronger effect = lower value
  normalized growth: 0.921 (inactive)
S. cerevisiae deletion strains, locus YNL183C, strain NPR1, stronger effect = lower value
  normalized growth: 0.827 (active)
S. cerevisiae deletion strains, locus YNL233W, strain BNI4, stronger effect = lower value
  normalized growth: 0.914 (inactive)
S. cerevisiae deletion strains, locus YNL250W, strain rad50, stronger effect = lower value
  normalized growth: 0.853 (active)
S. cerevisiae deletion strains, locus YNL271C, strain bni1, stronger effect = lower value
  normalized growth: 0.9 (active)
S. cerevisiae deletion strains, locus YNL298W, strain CLA4, stronger effect = lower value
  normalized growth: 0.891 (active)
S. cerevisiae deletion strains, locus YNL307C, strain MCK1, stronger effect = lower value
  normalized growth: 0.967 (inactive)
[10]
  normalized growth: 0.937 (inactive)
S. cerevisiae deletion strains, locus YNR052C, strain pop2, stronger effect = lower value
  normalized growth: 0.874 (active)
S. cerevisiae deletion strains, locus YOL006C, strain TOP1, stronger effect = lower value
  normalized growth: 0.736 (inactive)
S. cerevisiae deletion strains, locus YOL012C, strain htz1
  normalized growth: 0.619 (inactive)
S. cerevisiae deletion strains, locus YOL147C, strain pex11, stronger effect = lower value
  normalized growth: 0.942 (inactive)
S. cerevisiae deletion strains, locus YOR061W, strain CKA2, stronger effect = lower value
  normalized growth: 0.895 (inactive)
S. cerevisiae deletion strains, locus YOR069W, strain VPS5, stronger effect = lower value
  normalized growth: 0.932 (inactive)
S. cerevisiae deletion strains, locus YOR136W, strain idh2, stronger effect = lower value
  normalized growth: 0.983 (inactive)
S. cerevisiae deletion strains, locus YOR144C, strain elg1, stronger effect = lower value
  normalized growth: 0.933 (active)
S. cerevisiae deletion strains, locus YOR184W, strain ser1, stronger effect = lower value
  normalized growth: 0.674 (active)
S. cerevisiae deletion strains, locus YOR231W, strain MKK1, stronger effect = lower value
  normalized growth: 0.864 (inactive)
S. cerevisiae deletion strains, locus YOR316C, strain cot1, stronger effect = lower value
  normalized growth: 0.945 (inactive)
S. cerevisiae deletion strains, locus YPL256C, strain CLN2, stronger effect = lower value
  normalized growth: 0.912 (inactive)
S. cerevisiae deletion strains, locus YPR119W, strain clb2, stronger effect = lower value
  normalized growth: 0.939 (inactive)
S. cerevisiae deletion strains, locus YPR141C, strain kar3, stronger effect = lower value
  normalized growth: 0.9 (active)
S. cerevisiae deletion strains, locus YPR163C, strain tif3, stronger effect = lower value
  normalized growth: 0.893 (active)
S. cerevisiae deletion strains, locus YPR167C, strain met16, stronger effect = lower value
  normalized growth: 0.939 (inactive)
S. cerevisiae deletion strains, strain wtn01, stronger effect = lower value
  normalized growth: 0.901 (inactive)
[11]
  normalized growth: 0.895 (active)
